The text below walks through data of ChEMBL document CHEMBL2218924, “A broad activity screen in support of a chemogenomic map for kinase signalling research and drug discovery” (Biochem J, 2013).

Molecules are shown by their SMILES.

For assay [1], the target named is Tyrosine-protein kinase SYK (Homo sapiens) (UniProt P43405). The note with it: at 10 µM.
The target of assay [2] is T1, Mitogen-activated protein kinase kinase kinase 7 (Homo sapiens) (UniProt O43318).
T1 sequence (whole entry): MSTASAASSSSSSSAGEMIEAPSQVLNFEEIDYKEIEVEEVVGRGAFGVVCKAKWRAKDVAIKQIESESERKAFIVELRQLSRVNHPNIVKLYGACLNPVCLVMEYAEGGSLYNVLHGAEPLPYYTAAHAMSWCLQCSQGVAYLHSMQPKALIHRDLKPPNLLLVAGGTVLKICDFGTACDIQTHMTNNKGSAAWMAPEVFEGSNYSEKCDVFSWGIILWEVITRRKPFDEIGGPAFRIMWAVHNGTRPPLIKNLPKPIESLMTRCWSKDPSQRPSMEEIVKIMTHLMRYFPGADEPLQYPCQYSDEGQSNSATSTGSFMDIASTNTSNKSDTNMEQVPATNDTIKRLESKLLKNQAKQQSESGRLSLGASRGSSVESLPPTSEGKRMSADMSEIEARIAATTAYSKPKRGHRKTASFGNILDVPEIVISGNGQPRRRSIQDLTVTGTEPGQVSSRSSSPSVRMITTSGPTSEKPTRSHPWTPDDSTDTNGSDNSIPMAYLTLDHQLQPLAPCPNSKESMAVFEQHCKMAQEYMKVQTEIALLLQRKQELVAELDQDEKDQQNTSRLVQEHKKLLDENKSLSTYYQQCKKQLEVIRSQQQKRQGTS
The conditions noted are these: at 1 µM.

For assay [3], the target named is T1, Mitogen-activated protein kinase kinase kinase 7 (Homo sapiens). The note with it: at 10 µM.
In assay [4] the target is T2, Serine/threonine-protein kinase TAO1 (Homo sapiens) (UniProt Q7L7X3).
T2 sequence (whole entry): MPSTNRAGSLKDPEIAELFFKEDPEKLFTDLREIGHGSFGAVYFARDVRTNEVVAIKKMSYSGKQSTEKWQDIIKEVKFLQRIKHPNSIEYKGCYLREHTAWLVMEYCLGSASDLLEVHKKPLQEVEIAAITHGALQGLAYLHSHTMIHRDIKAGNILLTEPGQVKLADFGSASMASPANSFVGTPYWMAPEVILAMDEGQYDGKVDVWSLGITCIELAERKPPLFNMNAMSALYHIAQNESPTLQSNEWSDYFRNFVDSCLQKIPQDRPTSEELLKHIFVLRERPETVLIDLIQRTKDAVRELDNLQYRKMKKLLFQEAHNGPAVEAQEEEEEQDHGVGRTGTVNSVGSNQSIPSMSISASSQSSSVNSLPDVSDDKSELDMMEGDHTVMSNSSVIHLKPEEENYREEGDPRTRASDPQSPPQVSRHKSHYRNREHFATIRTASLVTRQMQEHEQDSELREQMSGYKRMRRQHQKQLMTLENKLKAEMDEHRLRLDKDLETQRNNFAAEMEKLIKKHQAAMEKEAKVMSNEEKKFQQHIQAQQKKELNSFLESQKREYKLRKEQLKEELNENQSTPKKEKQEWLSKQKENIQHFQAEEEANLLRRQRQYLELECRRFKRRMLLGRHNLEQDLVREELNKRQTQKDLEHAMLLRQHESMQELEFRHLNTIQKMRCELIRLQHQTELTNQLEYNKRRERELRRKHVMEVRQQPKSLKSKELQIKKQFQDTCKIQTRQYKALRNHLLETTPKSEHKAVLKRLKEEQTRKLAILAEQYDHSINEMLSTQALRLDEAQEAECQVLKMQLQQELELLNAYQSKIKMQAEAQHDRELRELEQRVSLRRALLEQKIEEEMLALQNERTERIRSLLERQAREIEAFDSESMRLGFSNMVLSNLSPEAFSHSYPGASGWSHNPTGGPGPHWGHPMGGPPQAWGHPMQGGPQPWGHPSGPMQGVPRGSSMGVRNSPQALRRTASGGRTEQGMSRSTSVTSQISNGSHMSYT
The conditions noted are these: at 10 µM.

In assay [5] the target is T3, Serine/threonine-protein kinase TAO2 (Homo sapiens) (UniProt Q9UL54).
T3 sequence (whole entry): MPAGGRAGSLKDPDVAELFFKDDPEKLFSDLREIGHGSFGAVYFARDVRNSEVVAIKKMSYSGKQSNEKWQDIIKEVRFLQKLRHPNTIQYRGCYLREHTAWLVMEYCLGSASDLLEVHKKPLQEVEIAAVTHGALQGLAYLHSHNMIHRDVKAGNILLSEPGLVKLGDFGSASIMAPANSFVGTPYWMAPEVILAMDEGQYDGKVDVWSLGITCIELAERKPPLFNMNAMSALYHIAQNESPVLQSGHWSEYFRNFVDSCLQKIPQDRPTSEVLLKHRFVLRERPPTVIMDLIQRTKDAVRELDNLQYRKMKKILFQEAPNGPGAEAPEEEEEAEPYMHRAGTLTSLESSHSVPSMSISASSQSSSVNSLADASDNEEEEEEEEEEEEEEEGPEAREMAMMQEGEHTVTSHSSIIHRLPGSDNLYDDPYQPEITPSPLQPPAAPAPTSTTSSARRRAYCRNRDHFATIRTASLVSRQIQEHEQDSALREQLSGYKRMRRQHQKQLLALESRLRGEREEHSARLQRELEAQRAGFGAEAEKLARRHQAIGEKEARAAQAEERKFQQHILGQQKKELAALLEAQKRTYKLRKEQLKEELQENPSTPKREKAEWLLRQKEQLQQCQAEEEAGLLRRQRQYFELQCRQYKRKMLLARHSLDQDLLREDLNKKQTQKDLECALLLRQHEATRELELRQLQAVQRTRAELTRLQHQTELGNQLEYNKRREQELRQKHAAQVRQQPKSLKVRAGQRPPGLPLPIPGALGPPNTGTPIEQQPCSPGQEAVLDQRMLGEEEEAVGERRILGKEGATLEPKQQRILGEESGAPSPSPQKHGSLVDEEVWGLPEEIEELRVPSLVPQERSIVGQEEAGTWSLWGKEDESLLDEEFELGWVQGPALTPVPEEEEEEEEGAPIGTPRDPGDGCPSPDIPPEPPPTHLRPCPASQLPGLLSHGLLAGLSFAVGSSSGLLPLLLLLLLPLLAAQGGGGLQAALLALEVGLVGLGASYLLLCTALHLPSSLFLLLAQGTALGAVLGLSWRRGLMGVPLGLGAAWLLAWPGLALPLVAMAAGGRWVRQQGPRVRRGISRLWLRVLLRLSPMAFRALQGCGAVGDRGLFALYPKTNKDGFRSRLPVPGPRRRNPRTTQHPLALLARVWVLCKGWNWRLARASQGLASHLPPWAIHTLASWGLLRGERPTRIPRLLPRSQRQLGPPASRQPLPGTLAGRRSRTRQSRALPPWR
The conditions noted are these: at 1 µM.

Assay [6] addresses T3, Serine/threonine-protein kinase TAO2 (Homo sapiens). The conditions noted are these: at 10 µM.
Assay [7] has as its target T4, Serine/threonine-protein kinase TAO3 (Homo sapiens) (UniProt Q9H2K8).
T4 sequence (whole entry): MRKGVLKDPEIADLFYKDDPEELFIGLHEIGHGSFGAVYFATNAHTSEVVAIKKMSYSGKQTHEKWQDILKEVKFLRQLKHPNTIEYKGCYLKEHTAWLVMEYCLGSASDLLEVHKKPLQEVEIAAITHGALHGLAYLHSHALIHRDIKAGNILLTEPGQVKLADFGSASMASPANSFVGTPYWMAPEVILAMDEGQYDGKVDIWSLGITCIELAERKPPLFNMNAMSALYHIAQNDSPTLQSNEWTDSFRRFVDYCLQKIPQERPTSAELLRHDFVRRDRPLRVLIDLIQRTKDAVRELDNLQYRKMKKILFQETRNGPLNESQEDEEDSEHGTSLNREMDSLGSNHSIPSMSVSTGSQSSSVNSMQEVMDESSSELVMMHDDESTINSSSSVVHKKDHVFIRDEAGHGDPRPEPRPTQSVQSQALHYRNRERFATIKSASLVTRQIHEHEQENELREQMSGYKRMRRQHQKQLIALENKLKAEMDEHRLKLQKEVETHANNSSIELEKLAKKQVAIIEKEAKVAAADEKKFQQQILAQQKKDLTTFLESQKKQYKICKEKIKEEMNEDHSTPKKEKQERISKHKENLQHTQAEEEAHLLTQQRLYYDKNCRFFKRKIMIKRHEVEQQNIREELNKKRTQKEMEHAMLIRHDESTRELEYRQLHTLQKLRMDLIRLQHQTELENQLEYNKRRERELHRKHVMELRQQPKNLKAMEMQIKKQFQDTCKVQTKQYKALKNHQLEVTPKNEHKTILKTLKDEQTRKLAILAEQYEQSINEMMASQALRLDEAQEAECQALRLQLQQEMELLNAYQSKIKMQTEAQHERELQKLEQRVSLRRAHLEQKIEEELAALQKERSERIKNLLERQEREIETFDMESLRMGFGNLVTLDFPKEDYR
The conditions noted are these: at 1 µM.

Assay [8] concerns the target T4, Serine/threonine-protein kinase TAO3 (Homo sapiens). The note with it: at 10 µM.
Assay [9] addresses T5, Serine/threonine-protein kinase TBK1 (Homo sapiens) (UniProt Q9UHD2).
T5 sequence (whole entry): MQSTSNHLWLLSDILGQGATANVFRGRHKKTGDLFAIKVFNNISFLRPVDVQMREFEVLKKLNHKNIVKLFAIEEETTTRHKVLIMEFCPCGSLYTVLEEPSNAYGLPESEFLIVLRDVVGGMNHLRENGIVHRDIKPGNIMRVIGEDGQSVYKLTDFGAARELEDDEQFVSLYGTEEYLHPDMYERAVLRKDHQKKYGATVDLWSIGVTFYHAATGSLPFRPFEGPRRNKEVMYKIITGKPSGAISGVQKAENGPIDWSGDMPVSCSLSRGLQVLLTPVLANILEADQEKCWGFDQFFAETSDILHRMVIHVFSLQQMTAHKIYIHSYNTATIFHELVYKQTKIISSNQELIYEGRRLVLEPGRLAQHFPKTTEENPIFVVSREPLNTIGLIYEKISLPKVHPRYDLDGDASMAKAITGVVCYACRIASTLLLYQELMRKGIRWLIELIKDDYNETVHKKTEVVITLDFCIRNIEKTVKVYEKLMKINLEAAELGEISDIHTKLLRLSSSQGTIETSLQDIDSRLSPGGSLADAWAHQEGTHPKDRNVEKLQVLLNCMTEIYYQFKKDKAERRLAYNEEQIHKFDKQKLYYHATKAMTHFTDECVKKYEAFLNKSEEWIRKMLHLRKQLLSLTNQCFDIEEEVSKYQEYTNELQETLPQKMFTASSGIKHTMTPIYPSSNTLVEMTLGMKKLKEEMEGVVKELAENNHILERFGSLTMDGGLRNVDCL
The conditions noted are these: at 1 µM.

In assay [10] the target is T5, Serine/threonine-protein kinase TBK1 (Homo sapiens). The note with it: at 10 µM.
Assay [11] concerns the target T6, TGF-beta receptor type-1 (Homo sapiens) (UniProt P36897).
T6 sequence (whole entry): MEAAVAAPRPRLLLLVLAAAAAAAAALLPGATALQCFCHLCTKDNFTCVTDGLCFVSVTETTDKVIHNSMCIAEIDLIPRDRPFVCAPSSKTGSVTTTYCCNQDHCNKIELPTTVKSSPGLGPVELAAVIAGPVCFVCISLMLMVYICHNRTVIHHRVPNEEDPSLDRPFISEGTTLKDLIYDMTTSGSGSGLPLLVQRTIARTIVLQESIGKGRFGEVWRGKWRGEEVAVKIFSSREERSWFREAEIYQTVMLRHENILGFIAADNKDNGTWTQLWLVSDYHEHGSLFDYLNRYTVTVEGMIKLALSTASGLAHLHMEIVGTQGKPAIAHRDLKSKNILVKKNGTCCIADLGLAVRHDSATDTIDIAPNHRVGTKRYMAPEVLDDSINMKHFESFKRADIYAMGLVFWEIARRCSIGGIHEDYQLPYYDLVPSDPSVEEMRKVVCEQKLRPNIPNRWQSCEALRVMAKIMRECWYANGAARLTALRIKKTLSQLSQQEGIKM
The conditions noted are these: at 1 µM.

In assay [12] the target is T6, TGF-beta receptor type-1 (Homo sapiens). The note with it: at 10 µM.
Assay [13] concerns the target Insulin-like growth factor 1 receptor (Homo sapiens) (UniProt P08069). The conditions noted are these: at 10 µM.
The target in assay [14] is T7, Inhibitor of nuclear factor kappa-B kinase subunit beta (Homo sapiens) (UniProt O14920).
T7 sequence (whole entry): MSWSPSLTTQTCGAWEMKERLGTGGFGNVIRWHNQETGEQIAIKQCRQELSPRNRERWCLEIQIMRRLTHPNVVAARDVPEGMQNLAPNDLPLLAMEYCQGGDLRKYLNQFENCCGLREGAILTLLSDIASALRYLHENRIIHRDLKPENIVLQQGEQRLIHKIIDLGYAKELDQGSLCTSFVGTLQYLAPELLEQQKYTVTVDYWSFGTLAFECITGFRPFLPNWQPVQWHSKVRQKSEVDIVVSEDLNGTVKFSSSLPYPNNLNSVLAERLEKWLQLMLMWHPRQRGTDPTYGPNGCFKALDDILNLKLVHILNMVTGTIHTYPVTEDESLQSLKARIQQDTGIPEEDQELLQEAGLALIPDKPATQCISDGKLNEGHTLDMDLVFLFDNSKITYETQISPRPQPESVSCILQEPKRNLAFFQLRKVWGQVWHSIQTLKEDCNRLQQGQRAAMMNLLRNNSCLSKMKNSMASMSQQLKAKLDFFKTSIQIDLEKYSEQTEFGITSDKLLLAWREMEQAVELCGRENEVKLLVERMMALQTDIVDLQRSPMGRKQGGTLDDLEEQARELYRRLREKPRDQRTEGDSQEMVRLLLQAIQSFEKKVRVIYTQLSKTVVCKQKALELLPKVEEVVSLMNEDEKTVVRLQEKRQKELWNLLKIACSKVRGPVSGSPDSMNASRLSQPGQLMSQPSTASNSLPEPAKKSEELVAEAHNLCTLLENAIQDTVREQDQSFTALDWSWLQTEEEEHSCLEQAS
The note with it: at 1 µM.

Assay [15] addresses T7, Inhibitor of nuclear factor kappa-B kinase subunit beta (Homo sapiens). The note with it: at 10 µM.

Chain of Insulin-like growth factor 1 receptor (Homo sapiens) (P08069 31-736 limits assumed): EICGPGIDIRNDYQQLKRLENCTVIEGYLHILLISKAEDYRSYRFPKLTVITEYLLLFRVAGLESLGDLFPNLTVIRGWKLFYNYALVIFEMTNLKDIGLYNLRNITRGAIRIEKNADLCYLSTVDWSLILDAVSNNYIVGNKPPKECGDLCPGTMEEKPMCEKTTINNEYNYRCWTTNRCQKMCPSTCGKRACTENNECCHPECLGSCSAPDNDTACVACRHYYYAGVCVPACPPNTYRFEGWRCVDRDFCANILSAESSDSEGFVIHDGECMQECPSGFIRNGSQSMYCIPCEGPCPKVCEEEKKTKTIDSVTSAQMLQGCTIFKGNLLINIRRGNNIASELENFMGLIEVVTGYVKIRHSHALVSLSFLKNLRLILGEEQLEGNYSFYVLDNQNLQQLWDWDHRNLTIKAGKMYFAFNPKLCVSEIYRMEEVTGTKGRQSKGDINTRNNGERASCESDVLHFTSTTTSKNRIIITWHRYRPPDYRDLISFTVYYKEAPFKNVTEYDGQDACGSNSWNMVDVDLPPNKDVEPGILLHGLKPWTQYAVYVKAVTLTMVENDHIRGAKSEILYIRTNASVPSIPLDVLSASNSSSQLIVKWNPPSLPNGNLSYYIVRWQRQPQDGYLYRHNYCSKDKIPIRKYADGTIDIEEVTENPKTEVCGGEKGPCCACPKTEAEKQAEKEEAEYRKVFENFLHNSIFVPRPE
Chain of Insulin-like growth factor 1 receptor (Homo sapiens) (P08069 741-1367 limits assumed): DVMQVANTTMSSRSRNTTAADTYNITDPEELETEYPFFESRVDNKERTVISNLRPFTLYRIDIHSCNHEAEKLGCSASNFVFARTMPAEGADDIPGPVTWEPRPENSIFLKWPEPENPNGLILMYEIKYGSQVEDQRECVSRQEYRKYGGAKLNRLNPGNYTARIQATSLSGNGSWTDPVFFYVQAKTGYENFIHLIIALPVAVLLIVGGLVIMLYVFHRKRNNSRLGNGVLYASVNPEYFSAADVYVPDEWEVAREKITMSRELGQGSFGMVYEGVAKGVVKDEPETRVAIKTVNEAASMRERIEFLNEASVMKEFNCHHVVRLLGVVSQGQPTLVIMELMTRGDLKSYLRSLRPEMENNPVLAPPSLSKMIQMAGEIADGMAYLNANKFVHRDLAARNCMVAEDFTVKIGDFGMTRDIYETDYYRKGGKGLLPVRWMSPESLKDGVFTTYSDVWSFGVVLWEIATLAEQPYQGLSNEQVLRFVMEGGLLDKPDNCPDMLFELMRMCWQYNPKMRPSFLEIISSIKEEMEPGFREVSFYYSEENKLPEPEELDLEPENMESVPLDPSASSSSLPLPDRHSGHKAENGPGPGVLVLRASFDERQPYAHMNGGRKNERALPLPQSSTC

As for `O=c1cc(N2CCNCC2)oc2c(-c3ccccc3)cccc12`, the residual activity in [1] came to 92%; in assay [2] it was 95%; in [3], 83%; in [4], 85%; in assay [5], 105%; in [6] it was 96%. Further, the residual activity in assay [7] was found to be 98%; in assay [8] it was 92%; in assay [9], 72%; in [10], 54%; in assay [11], 91%; in assay [12], 85%. Also, the residual activity in assay [13] came to 97%; in assay [14], 99%; in [15] it was 82%.
